Source: PubChem
DUX4 inh = DUX4-mediated transcription inhibition | 37,000 tested, 0.8% active | activity change, negative = inhibition, % (test concentration not listed) | 293T-iDUX4 ZSCAN4-Gaussia luciferase reporter, 24 h; active compounds read low;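 active = mean inhibition of at least 10% in the main channel, exceeding the control channel by a set limit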;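 note: 0% = median of neutral control wells and -100% = median of positive control wells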
* marks the source's active call; other numbers are inactive results; ! = not active in a repeat. This excerpt belongs to a sample that is enriched for hits.

SMILES | DUX4 inh
CCC(=O)N1C[C@@H](O)COC[C@H]2O[C@H](CC(=O)NCc3ccccc3Cl)CC[C@@H]21 | 4.8
COCC(=O)N1CC[C@@H]2[C@@H](CO)Nc3ccc(C#Cc4ccc(F)cc4)cc3[C@@H]21 | 14.8
COc1ccc2c3c(n(C)c2c1)[C@@H](CO)N(C)CC31CN(C(=O)Nc2cccc(F)c2)C1 | 9.6
COc1ccc(S(=O)(=O)N2CCCCN3[C@H](CO)[C@@H](c4ccc(C#CC(C)C)cc4)[C@@H]3C2)cc1 | 1.0
COc1cccc(NC(=O)N2C[C@H](O)COC[C@H]3O[C@@H](CC(=O)NCCCN4CCOCC4)CC[C@@H]32)c1 | 26.5
OC[C@@H]1[C@@H](c2ccc(-c3cccc(F)c3)cc2)[C@@H]2CN(Cc3cncnc3)CCCCN12 | 27.1
COc1ccc(-c2cnc3c(c2)C(=O)N([C@@H](C)CO)C[C@@H](C)[C@@H](CN(C)Cc2ccc(C(=O)O)cc2)O3)cc1 | 1.3
COc1ccc2c3c(n(C)c2c1)[C@H](CO)N(CC1CC1)CC31CN(Cc2ccc(F)cc2)C1 | -3.5
CS(=O)(=O)N1CC2(C1)[C@@H](c1ccccc1)[C@@H](CO)N2Cc1ccc(F)cc1 | -9.8
O=C(C1CCOCC1)N1C[C@@H]2N[C@H](C1)C2c1ccc(-c2cncnc2)cc1 (stereo not given in full) | 18.6
Cc1ccc(S(=O)(=O)Nc2cccc3c2O[C@H](CN(C)S(=O)(=O)c2ccc(C)cc2)[C@H](C)CN([C@@H](C)CO)C3=O)cc1 | -0.9
COc1cccc(C#Cc2ccc3c(c2)[C@H]2[C@H](CCN2C(=O)c2ccccc2F)[C@H](CO)N3)c1 | -27.9*
COC(=O)C[C@H]1CC[C@H]2[C@@H](COC[C@@H](O)CN2S(=O)(=O)c2ccccc2C)O1 | -5.4
O=C(c1ccc(F)cc1)N1CC[C@@H]2[C@H]1c1cc(C#Cc3ccccc3F)ccc1N[C@@H]2CO | -1.4
C[C@@H]1CN([C@@H](C)CO)C(=O)c2c(c3ccccc3n2C)-c2ccccc2CO[C@@H]1CN(C)Cc1ccc(Cl)c(Cl)c1 | 11.6
COc1cccc(CNC(=O)C[C@H]2CC[C@H]3[C@H](COc4ccc(NC(C)=O)cc4C(=O)N3C)O2)c1 | -3.3
COc1cc(CN2CC3(CCN(C(=O)Nc4cccc(F)c4)CC3)c3c(n(C)c4cc(OC)ccc34)[C@H]2CO)cc(OC)c1 | -37.0*
Fc1ccccc1-c1ccc(C2[C@@H]3CN(Cc4ccccc4)C[C@H]2N3)cc1 (stereo not given in full) | -24.5*!
O=C(c1ccccc1F)N1CC[C@H]2[C@H](CO)Nc3ccc(C#Cc4ccc(F)cc4)cc3[C@H]21 | -6.0
CCC(=O)N1CC2(CCN(Cc3ccc(F)cc3)CC2)c2c(n(C)c3cc(OC)ccc23)[C@@H]1CO | -0.4
CN(C)C(=O)C[C@@H]1C=C[C@@H](NC(=O)Nc2cccc(F)c2)[C@@H](CO)O1 | -2.0
O=C(C[C@@H]1C[C@H]2c3cc(NC(=O)Cc4ccncc4)ccc3O[C@H]2[C@H](CO)O1)NCc1cc(F)ccc1F | -3.7
CO[C@@H]1CN(C)C(=O)c2ccc(NC(C)=O)cc2OC[C@H](C)N(Cc2cccnc2)C[C@H]1C | 2.0
CCCC(=O)N1CCC2(CC1)CN(Cc1ccc(Cl)cc1)[C@@H](CO)c1[nH]c3cc(OC)ccc3c12 | -50.4*
Cc1cccc(-c2ccc([C@@H]3[C@@H](CO)N4CCCCN(CCC(F)(F)F)C[C@@H]34)cc2)c1 | -55.5*
SMILES | DUX4 inh
Cc1ccc(S(=O)(=O)N2C[C@H](O)COC[C@@H]3O[C@@H](CC(=O)NCCN4CCCCC4)CC[C@H]32)cc1 | 16.0
COCC(=O)N1CCC2(CC1)CN(Cc1cccc(Cl)c1)[C@H](CO)c1[nH]c3cc(OC)ccc3c12 | 1.7
COc1ccc(S(=O)(=O)Nc2ccc3c(c2)C(=O)N([C@@H](C)CO)C[C@@H](C)[C@@H](CN(C)C(=O)CCC(F)(F)F)OCCCC[C@@H](C)O3)cc1 | -0.2
COc1ccc2c3c(n(C)c2c1)[C@H](CO)N(CC1CC1)CC31CCN(C(C)=O)CC1 | 13.0
O=C(c1ccncc1)N1CC2(C1)[C@@H](c1ccccc1)[C@@H](CO)N2CC1CCCC1 | -28.1*
CCCNC(=O)N1CC2(C1)CN(Cc1ccc(F)cc1)[C@@H](CO)c1[nH]c3cc(OC)ccc3c12 | -2.5
CCC(=O)N1CC[C@@H]2[C@H](CO)Nc3ccc(C#Cc4ccc(OC)cc4)cc3[C@@H]21 | 3.3
COc1cccc(-c2ccc3c(c2)[C@@H]2[C@@H](CCN2C(=O)Cc2ccncc2)[C@@H](CO)N3)c1 | -5.2
COCC(=O)N1CC2(C1)[C@H](c1ccccc1)[C@@H](CO)N2Cc1ccccc1OC | -7.9
COc1cc(CN2CC3(CCN(C(=O)NC(C)C)CC3)c3c(n(C)c4cc(OC)ccc34)[C@@H]2CO)cc(OC)c1 | -4.7
C[C@H]1CC=CC[C@@H](c2ccc3c(c2)OCO3)NC(=O)[C@H](Cc2ccccc2)N(C)C(=O)c2ccccc2O1 (mixture of isomers) | -2.4
O=C([C@H]1[C@H](CO)[C@H]2Cn3c(cccc3=O)[C@H]2N1CC1CC1)N1CCc2ccccc2C1 | 8.5
